The values that follow come from publication PMC4336329 (PLoS ONE, 2015).

Among all 310,000 compounds or so, about 14,000 (4.5%) showed an effect of 50% or more. Effects have a minus sign here. For the sample, strong results were picked, then their nearest neighbours and some compounds at random.
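Further: peak tail current of the secondary pulse compared with the same well before compound.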

For this experiment, the target named is human ether-à-go-go-related gene (hERG) potassium channel (human, UniProt Q12809). Put plainly: primary screen, population patch clamp on CHO cells stably expressing hERG; higher = less effect of the substance.
human ether-à-go-go-related gene (hERG) potassium channel, sequence (Q12809 whole entry, looked up): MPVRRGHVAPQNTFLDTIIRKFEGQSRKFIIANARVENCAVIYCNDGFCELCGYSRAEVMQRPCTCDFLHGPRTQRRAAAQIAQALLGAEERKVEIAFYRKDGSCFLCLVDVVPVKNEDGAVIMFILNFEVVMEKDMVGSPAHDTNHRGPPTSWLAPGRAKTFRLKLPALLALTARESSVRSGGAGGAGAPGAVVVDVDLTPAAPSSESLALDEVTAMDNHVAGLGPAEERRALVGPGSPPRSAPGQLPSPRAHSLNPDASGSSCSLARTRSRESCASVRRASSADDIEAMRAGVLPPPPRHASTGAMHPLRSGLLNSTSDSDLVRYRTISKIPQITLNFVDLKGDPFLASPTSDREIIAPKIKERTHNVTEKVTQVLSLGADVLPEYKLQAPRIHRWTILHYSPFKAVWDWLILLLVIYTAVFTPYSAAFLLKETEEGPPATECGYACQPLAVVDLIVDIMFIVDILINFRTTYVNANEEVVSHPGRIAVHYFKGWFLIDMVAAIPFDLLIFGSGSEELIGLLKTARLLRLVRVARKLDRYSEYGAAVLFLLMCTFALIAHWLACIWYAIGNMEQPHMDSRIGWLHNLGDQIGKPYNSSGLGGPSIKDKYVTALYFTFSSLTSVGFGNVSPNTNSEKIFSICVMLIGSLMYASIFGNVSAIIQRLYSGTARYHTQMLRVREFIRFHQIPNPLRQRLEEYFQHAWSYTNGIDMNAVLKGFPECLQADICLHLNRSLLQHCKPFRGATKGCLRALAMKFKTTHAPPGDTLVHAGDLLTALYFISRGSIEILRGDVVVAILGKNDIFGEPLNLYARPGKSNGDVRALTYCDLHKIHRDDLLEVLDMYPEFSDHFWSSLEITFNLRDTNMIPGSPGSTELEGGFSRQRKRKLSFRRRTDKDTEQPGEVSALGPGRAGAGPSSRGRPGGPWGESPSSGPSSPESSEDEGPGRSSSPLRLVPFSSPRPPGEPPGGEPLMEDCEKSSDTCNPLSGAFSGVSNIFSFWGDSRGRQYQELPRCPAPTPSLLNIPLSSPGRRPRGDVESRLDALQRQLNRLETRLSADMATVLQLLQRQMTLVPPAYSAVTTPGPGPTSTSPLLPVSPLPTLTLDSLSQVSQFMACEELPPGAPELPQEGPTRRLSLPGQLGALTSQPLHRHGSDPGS
For `O=C(CC1C(=O)NCCN1C(=O)c1ccc([N+](=O)[O-])cc1)Nc1cccc(Cl)c1` (centres unmarked), the “hERG current change (%, negative = inhibition) at 10uM” value was -40.4%.
In the case of `NNC(=O)c1ccc(COc2ccc([N+](=O)[O-])cc2)o1`, the “hERG current change (%, negative = inhibition) at 10uM” value was -23.1%.
Turning to `COc1cc(OC)c(CN2CCC(Cc3ccccc3)CC2)cc1Br`, the “hERG current change (%, negative = inhibition) at 10uM” value is -70.9%.
Next, `CCOC(=O)C1(Cc2ccc(Cl)cc2)CCN(Cc2cnc(N)nc2)CC1`: -74.7%; `COc1ccc(-c2ccc(SCC(=O)NCc3ccco3)nn2)cc1`: -8.73%; `OCCC#Cc1ccc(CN2CCN(C3CCCCC3)C(CCO)C2)cc1` (centres unmarked): -0.113%.
Under `Cc1ccc(-c2nc(-c3cccnc3)sc2CC(=O)O)cc1` stands 11%; under `CCNC(=S)N1CCN(CCN=CC2=C(O)CC(C)(C)CC2=O)CC1`, -9.75%.
Next, `COc1ccc2nc(C)cc(C(=O)O)c2c1`: 0.7%.
With `CCOc1ccc(N2CC(C(=O)NCCN3C(=O)S/C(=C\c4cccnc4)C3=O)CC2=O)cc1` (centres unmarked), the “hERG current change (%, negative = inhibition) at 10uM” value was -0.149%.
Take `C=CCn1cnc2c(sc3nc(C)cc(C)c32)c1=O`: the “hERG current change (%, negative = inhibition) at 10uM” value is -6.75%.
On to `CC(=O)c1c(C)nc(-c2ccc3c(c2)OCO3)n1O`, for which the “hERG current change (%, negative = inhibition) at 10uM” value was determined as 0.643%.
Next, `O=C(CSc1ccsc1[N+](=O)[O-])NCCc1ccccc1`: 2.6%; `CCCN1CCN(CC(O)COC(c2ccc(OC)cc2)c2ccc(OC)cc2)CC1.O=C(O)C(=O)O` (centres unmarked): -30.2%; `Cc1cnc(C(=O)NC2CC(C)(C)Cc3c2cnn3-c2ccccc2)cn1` (centres unmarked): -39%.
Under `COc1ccc(OCC2NCCc3cc(OC)c(OC)cc32)cc1` (centres unmarked) stands -8.93%.
Next, `CN(C)CC(O)CN(c1ccccc1)c1ccccc1` (centres unmarked): -54%; `Cc1cc(-c2nnco2)c(C)n1-c1ccccc1`: -1.71%; `CCN1CCc2c(sc(NC(=O)c3ccc(S(=O)(=O)N4CCOCC4)cc3)c2C(=O)OC)C1.Cl`: -42.2%.
As for `COc1cc(Cl)c(S(=O)(=O)NCCCn2ccnc2)cc1Cl`, the “hERG current change (%, negative = inhibition) at 10uM” value was 3.34%.
Next, `CCCN1C2CCCC1CC(NC(=O)c1ccc(C(C)(C)C)cc1)C2` (centres unmarked): -37.1%; `COc1ccc(Nc2nc(-c3cccs3)cs2)c(OC)c1`: 4.09%.
As for `O=C(N/N=C/c1ccsc1)c1ccc2ccccc2n1`, the “hERG current change (%, negative = inhibition) at 10uM” value stood at -2.2%.
Next, `Cn1c2c(c(=O)n(C)c1=O)CN(Cc1ccco1)CN2`: 4.7%; `O=C(CN1CCN(Cc2ccc(F)cc2)C1=O)NCc1cccs1`: -1.62%; `Cl.O=C(c1ccc2c(c1)OCCO2)N1CCN(Cc2ccccc2)CC1`: 2.59%.
Next, `O=C(CN1C(=O)S/C(=C\c2ccc(O)c([N+](=O)[O-])c2)C1=O)Nc1ccc(N2CCOCC2)cc1`: 12.2%; `CCOc1cc(/C=C/c2nc3ccccc3c(=O)[nH]2)ccc1O`: 13.4%; `COc1cc(NC(=O)c2c(F)c(F)c(OC)c(F)c2F)ccc1NC(=O)c1cccs1`: 11.2%.
Under `CCOc1ccc(C(C(=O)NC2CCCCC2)N(CCOC)C(=O)c2snc(C(N)=O)c2N)cc1` (centres unmarked) stands -47.5%.
`O=C(COc1ccc(Br)cc1)N1CCN(c2ncccn2)CC1`: the “hERG current change (%, negative = inhibition) at 10uM” value is on record as -83.7%.
On to `CCC1C(=O)NCCN1C(=O)c1cccc(OC2CCN(S(=O)(=O)N(C)C)CC2)c1` (centres unmarked), for which the “hERG current change (%, negative = inhibition) at 10uM” value is on record as 14%.
On to `CCc1ccc(OCC(O)CN2CCN(CCO)CC2)cc1.Cl` (centres unmarked), for which the “hERG current change (%, negative = inhibition) at 10uM” value came out at -15.3%.
For the molecule `O=C(NNc1cccc(Cl)c1)c1cccnc1Oc1ccccc1`, the “hERG current change (%, negative = inhibition) at 10uM” value is given as -8.21%.
Under `Cc1cc(C)c(OCC(=O)NCC(c2ccco2)N2CCCCC2)c(C)c1` (centres unmarked) stands -52.1%; under `Fc1ccc(CNCCC(Cc2ccccc2)c2ccco2)cc1` (centres unmarked), -54.3%.
Next, `CC1CCN(c2nc3ccccc3nc2C(C#N)C(=O)NC2CCCCC2)CC1` (centres unmarked): 10.1%; `CCCCC1(C(=O)OCC)NC(c2ccc(O)cc2)C2C(=O)N(c3ccccc3)C(=O)C21` (centres unmarked): -3.73%; `COCCn1c(SCC(=O)N2CCCCC2)nc2cccnc21`: -1.5%.
Under `COc1cc(NC(=O)c2ccc(C)cc2)ccc1NC(=O)c1cc2ccccc2o1` stands 15.2%.
On to `O=C(CCN1CCN(c2ccc(F)cc2)CC1)Nc1ccccc1F`, for which the “hERG current change (%, negative = inhibition) at 10uM” value is reported as -43%.
